Sampled rows, rich in hits. Any-hit rate of the full collection: about 21%.
TDP1 cell CPT: growth inhibition of DT40 Tdp1-/-;hTDP1 cells with camptothecin (screen for TDP1 inhibitors). chicken DT40 Tdp1-/-;hTDP1 cells + 20 nM CPT, ATP luminescence, 48 h. Potency, µM (highest dose often 46.2 µM), for inactives: at the highest dose activity change, negative = growth inhibition, most hits filed as inhibitors. 420,000 tested, 12% active; also: potency is read from the fitted curve at half-maximal effect; nearly all actives have a fitted effect of over 55% in size
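Cell growth measured by CellTiter-Glo luminescence after a minimum 48 h, 37 C compound exposure with 20 nM CPT in Tdp1-knockout DT40 cells stably expressing hTDP1, seeded 400/well; qHTS titration format.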
RORg inh: blocks mouse ROR gamma transcriptional activity; P51450; Drosophila S2 Gal4-RORgamma UAS-luciferase reporter, 20 h; Potency, µM (top dose mostly 53.6 µM), without a hit: top-dose activity change, negative = inhibition, usual class: inhibitors; 310,000 tested, 5.4% active; AID 2551; also: potency is read from the fitted curve at half-maximal effect; nearly all actives have a fitted effect of over 60% in size
Target sequence (P51450 whole entry, looked up, the tested form may be a part): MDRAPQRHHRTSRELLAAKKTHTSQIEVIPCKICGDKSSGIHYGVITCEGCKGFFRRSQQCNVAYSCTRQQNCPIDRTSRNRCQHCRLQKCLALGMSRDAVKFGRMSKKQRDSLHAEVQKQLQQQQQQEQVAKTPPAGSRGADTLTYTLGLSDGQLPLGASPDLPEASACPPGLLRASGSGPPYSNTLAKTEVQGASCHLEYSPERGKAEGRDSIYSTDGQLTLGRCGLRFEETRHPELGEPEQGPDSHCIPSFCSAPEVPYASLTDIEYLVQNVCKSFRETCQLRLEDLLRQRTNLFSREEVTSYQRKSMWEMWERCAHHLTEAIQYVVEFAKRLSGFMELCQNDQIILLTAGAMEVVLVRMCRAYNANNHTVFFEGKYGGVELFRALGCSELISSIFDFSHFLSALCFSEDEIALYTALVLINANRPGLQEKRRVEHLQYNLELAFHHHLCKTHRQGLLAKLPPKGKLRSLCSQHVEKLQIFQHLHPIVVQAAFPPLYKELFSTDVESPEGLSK
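In this cell-based reporter format, copper sulfate (700 uM final) drives Gal4–ROR gamma fusion expression from a metallothionein promoter in Drosophila Schneider cells; compounds preincubated 1 hr, reporter read after 20 hr at ambient temperature.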
DT40 TDP1 no CPT: qHTS for Inhibitors of human tyrosyl-DNA phosphodiesterase 1 (TDP1): qHTS in cells in absence of CPT; DT40 Tdp1-/- hTDP1 cells, no CPT, ATP luminescence, 48 h; Potency, µM (doses to about 46.2 µM), for the others: top-dose activity change, negative = growth inhibition, actives largely listed as inhibitors; 420,000 tested, 15% active; AID 686978, 2013; also: potency is read from the fitted curve at half-maximal effect; nearly all actives have a fitted effect of over 55% in size
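Readout: luminescence from CellTiter-Glo after 30 min in the dark at RT. Cells: DT40 Tdp1-/- with stable hTDP1, 400/well. Exposure: compounds alone, ≥48 hr, 37 °C.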
IL1B secr inh: blocks inflammasome-driven IL-1 beta release | THP-1 LPS/ATP IL-1B secretion, AlphaLISA, 16 h; hits give low values | activity change, % at 57.5 µM | 360,000 tested, 4.7% active | AID 743279; in the data active = activity change below about -50%; inconclusive = mostly about -30% to -49%
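THP-1 cells pretreated 1 hr with compounds (up to 57.5 uM final), then stimulated with LPS (250 ng/mL final) plus ATP (1.25 mM final); secreted IL-1B measured by AlphaLISA after 16 hr, decreased signal indicating inhibition.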
VP16 counter: counter-screen for ROR gamma inhibitors: Gal4-VP16 reporter. Drosophila S2 Gal4-VP16 UAS-luciferase, luminescence, 20 h. 310,000 tested, 3.5% active. AID 2546. Potency, µM (highest dose often 53.6 µM), without a hit: top-dose activity, negative = inhibition, most hits filed as inhibitors;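 also: Gal4-VP16 expression switched on by copper sulfate through the metallothionein promoter; potency is read from the fitted curve at half-maximal effect; nearly all actives have a fitted effect of over 50% in size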
ELG1 repair inh: blocks ELG1-dependent DNA repair in HEK293T cells. 330,000 tested, 2.3% active. AID 504467. Potency, µM (doses to about 46.1 µM), without a hit: at the top dose activity change, negative = inhibition, hits mostly inhibitors. HEK293T ELG1-luciferase reporter, luminescence, 16 h; DNA damage induced by 5-fluorouridine; also: potency is read from the fitted curve at half-maximal effect; nearly all actives have a fitted effect of over 55% in size
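Step one: seed 2,000 cells per well. Step two: pin-transfer compound or DMSO alongside 5-fluorouridine. Step three: incubate 16 hr, 37 °C, 5% CO2. Step four: add ONE-Glo, wait 30 min, read luminescence.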
Active calls of the source: *; i = inactive; ? = inconclusive; . = no result shown; [ ] = remark or other dose. Unless noted, calls follow the shape of the dose curve; as a rule, active = well fitted curve in the direction sought with a large enough effect; inconclusive = small, poorly fitted or top-dose-only effect, or another doubt; inactive = no such curve, though single readings can be large; an effect the other way counts as inactive or inconclusive. % is scaled to controls: 0 for no effect and ±100 for the full control effect.

SMILES	TDP1 cell CPT	RORg inh	DT40 TDP1 no CPT	IL1B secr inh	VP16 counter	ELG1 repair inh
Cc1cc(C)c(NC(=O)CSc2nc3ccccc3c3nc(-c4ccccc4)nn23)c(C)c1	-1%	.	-1%	.	.	.
Cc1ccc(/C=N/Nc2ccnc3cc(Cl)ccc23)c(C)c1	6.5µM*	?	12µM*	-77*	8.9µM*	18µM*
O=C(NCc1cccnc1)[C@@H]1CC=C[C@@H]2CCN(C3CCCCC3)C(=O)[C@@H]21	-5%	.	2%	.	.	.
COc1ccc(C(C)(C)C)cc1NC(=O)COC(=O)c1ncc(Cl)c(Cl)c1Cl	-11%	-5%	-11%	19	19%	?
Cc1cc(N2CCN(c3ccc(F)cc3)CC2)n2nc(-c3ccc(Cl)cc3)nc2n1	-2%	.	2%	.	.	.
Cc1cccc(Nc2nnc(SCC(=O)NCC3CCCO3)s2)c1 (stereo not drawn)	-26%	.	-20%	18	.	?
COc1ccc(COc2ccccc2C(=O)NCc2ccccc2)cc1F	?	10%[10 µM]	?	40	-30%	26µM*
O=C(Nc1ccccc1)/C(=C\c1cccs1)NC(=O)c1ccccc1	4%	-56%	4%	28	?	?
O=C(NC1CCN(C(=O)N2c3ccccc3Sc3ccccc32)CC1)c1ccccc1Cl	?	39%	23µM*	-59*	7%	-21%
Cc1ccc2ncc(C(=O)c3ccc(C)c(C)c3)c(S(=O)(=O)c3ccc(F)cc3)c2c1	8.2µM*	.	9.2µM*	.	.	.
Cc1ccc(NC(=O)N2CCN(Cc3nc4ccc(C)cc4o3)CC2)cc1	-25%	.	-29%	.	.	.
Cc1cccc(N2CN(Cc3ccco3)CNC2=S)c1	-8%	11µM*	-12%	10	?	37%
COCCN(CCOC)c1nc(C)nc2c1nc(-c1ccccc1)n2CCN(C)C	.	-16%	.	.	15%	.
O=C(CSc1nnc(-c2cccc(Cl)c2)o1)N1CCc2ccccc21	1%	.	11%	.	.	.
CCC1CN(C(=O)Nc2cccc3c2CCCC3)c2ccccc2O1 (stereo not drawn)	?	.	16µM*	.	.	.
CC(C)(C)n1nnnc1C(CCc1ccccc1)N1CCN(C/C=C/c2ccccc2)CC1 (stereo not drawn)	?	.	15µM*	-27	.	.
COc1cccc(CNC(=O)C(Cc2ccccc2)NS(=O)(=O)c2ccc3c(c2)CCN3C(C)=O)c1 (stereo not drawn)	-21%	.	-23%	.	.	.
NC(=O)C1=C[C@H](c2ccc(C(F)(F)F)cc2)C[C@H](OCc2ccc(CO)cc2)O1	-25%	29%	?	-3	-3%	-2%
CCOC(=O)Cn1nc(-c2ccc(Cl)cc2)ccc1=O	?	0%	?	-9	?	5%
COc1ccc(/C=C/C(=O)NC(=S)Nc2ccc(S(=O)(=O)N=C(N)N)cc2)cc1OC	1%	-9%	-10%	-2	-5%	3%
CO[C@H]1OC[C@@]2(C)[C@@H]3C4=C(CN2C(=O)OC(C)(C)C)[C@H](C)[C@H](CO)[C@H](CO)[C@H]4CC[C@H]13	.	-8%	.	.	6%	.
CCOC(=O)c1cnc(-n2nc(C)cc2C)nc1NCc1ccccc1	3.3µM*	1.4µM*	5.2µM*	-111*	2.5µM*	?
Cc1cc(NC(=O)Cn2c(C)nc3ccccc3c2=O)ccc1Br	?	35%	-5%	29	-5%	10%
CCOC(=O)[C@]12CCC=C1N(Cc1ccco1)C(=O)[C@H](CC(=O)N1CCN(C(=O)c3ccco3)CC1)C2	-1%	.	-16%	36	.	.
O=C(NCC1CCN(Cc2cccc(Cl)c2)CC1)Nc1ccccc1Cl	-21%	-2%	?	-83*	10%	-6%
SMILES	TDP1 cell CPT	RORg inh	DT40 TDP1 no CPT	IL1B secr inh	VP16 counter	ELG1 repair inh
CC(C)(C)c1ccc(-n2ncc3c2CCCC3NC(=O)CN2CCCC2=O)cc1 (stereo not drawn)	18µM*	?	16µM*	i	7.1µM*	?
CS(=O)(=O)c1ccc(C(=O)Nc2ccc(S(=O)(=O)N3CCCCC3)cc2)cc1	?	.	?	3	.	-4%
CCc1nc2ccccc2n1CCCCOc1ccc(Cl)cc1	21µM*	.	?	.	.	.
C=CCC[C@H](Cc1ccc(F)cc1)C(=O)OC[C@@H](C)NC(=O)[C@@H](CC=C)CC(=O)N[C@@H](CO)Cc1ccccc1	?	.	15µM*	-11	.	-6%
CCN1C/C(=N\S(=O)(=O)/N=C2\CN(CC)C(=O)N2CC)N(CC)C1=O	-7%	10µM*	15%	19	-7%	-6%
CC(C)(C)Nc1nc(Cl)nc(Nc2ccccc2)n1	?	?	?	-65*	-6%	?
Cn1c(/C(C#N)=C/C2CC=CCC2)nc2ccccc21 (stereo not drawn)	?	?	?	-96*	?	?
COc1ccc(-c2cc(C(=O)Nc3c(C)nn(Cc4ccccc4C)c3C)no2)cc1	-2%	.	-30%	.	.	.
O=C(CCc1ccco1)CCc1ccco1	-14%	.	-14%	-12	.	.
Cc1ccc(Nc2nc(N)c([N+](=O)[O-])c(NCc3ccccc3)n2)cc1	-30%	33%	?	.	-16%	0%
O=C(Nc1ccc(Nc2ccccc2)cc1)c1cccc(F)c1	?	?	18µM*	-15	14%	?
O=C(N/N=C/c1ccc(Cl)cc1Cl)c1cccc(F)c1	?	11µM*	-20%	?	?	?
CC(=O)c1cccc(NC(=O)c2noc3c2CCc2ccccc2-3)c1	5%	0.71µM*	-28%	-5	2.2µM*	?
Cc1cc(O)c(Oc2cc(C)cc(O)c2O)c(O)c1	4.6µM*	18µM*	5.2µM*	12	?	0%
CCOC(=O)c1ccc(NC(=O)NCCc2ccccc2OC)cc1	?	?	15µM*	-7	?	?
O=C(c1ccc(S(=O)(=O)c2cccc(Cl)c2)c([N+](=O)[O-])c1)N1CCN(c2ccccn2)CC1	2.6µM*	?	2.3µM*	-246*	?	18µM*
CCOC(=O)N1C(=O)NC(=O)C1c1ccc(Cl)cc1 (stereo not drawn)	-1%	.	-9%	0	.	.
COc1ccc(/C=C/C(=O)Nc2cccc(S(=O)(=O)NC3=NCCCCC3)c2)cc1	?	-8%	23µM*	0	-7%	?
C#CCOCCOCCOCCNc1nc(N2CCN(C(=O)[C@H]([C@@H](C)CC)n3cc([C@@H](N)Cc4ccc(O)cc4)nn3)CC2)nc(N2CCN(C(=O)[C@H](Cc3cc4ccccc4[nH]3)n3cc([C@@H](N)CC(C)C)nn3)CC2)n1	23µM*	.	?	-17	.	?
O=C(Nc1ccccc1Cl)C1CCN(c2nc3ccccc3[nH]2)CC1	-10%	.	-29%	.	.	.
COc1cc(C(=O)NC2CC(C)(C)CC(C)(C)C2)ccc1OC1CCN(C(C)=O)CC1	?	14%	?	3	2%	3%
CCN1CCN(C(=O)/C(=C/c2ccco2)NC(=O)c2ccccc2)CC1	-1%	-21%	-21%	42	11%	-5%

Source: PubChem (National Center for Advancing Translational Sciences (NCATS))
